In PubChem BioAssay AID463173 (ICCB-Longwood Screening Facility, Harvard Medical School, 2010) one finds survival data, which are given here for 96 compounds.

Structures are written as SMILES. The campaign covered roughly 52,000 compounds. About 1,700 (3.3%) were called active. Shown is part of a subset that was picked to be rich in actives. A number with no mark means an inactive call. Rule as the data show it: active = survival mostly below about 52% (no sharp cut-off); inactive = mostly above about 56%.

The subject of this assay is Wild type. The experiment in a line: S. aureus survival, RN4220 and DeltatarO strains – OD600, teichoic acid synthesis inhibitors, primary screen (AID 463173). The note with it: S. aureus RN4220 wild type/DeltatarO growth, OD600, 18 h, stronger effect = lower value, screened at 18.75 µg/mL (by protocol).
On to `CCOC(=O)c1sc(NC(=O)c2c(-c3ccccc3)c(-c3ccccc3)nn(C)c2=O)nc1C`, for which the survival is 71%.
In the case of `Cc1cccc(S(=O)(=O)c2cn(Cc3ccccc3)c3cc(N4CCCCC4C)c(F)cc3c2=O)c1` (stereo unspecified) it was 71%.
In the case of `CN(Cc1ccccc1)S(=O)(=O)c1nnc(NC(=O)c2cccc(Cl)c2)s1` it was -1% (active); in that of `CCOC(=O)C1CCN(c2c(C(=O)c3ccc(OC)cc3)cnc3ccccc23)CC1`, 125%.
As to `COc1cccc(-n2c(C)nc3c(cnn3-c3ccc(C)c(C)c3)c2=O)c1`, the survival is 54%.
Then `CCOC(=O)/C(C#N)=N\Nc1ccccc1OC`, with 105%; and `CCCCNc1nc2ccccc2c2nc(-c3ccccc3)nn12`, with -1% (active); and `Cn1c(=O)c(=O)n(C)c2cc(NC(=O)c3cccc(F)c3)c(Cl)cc21`, with 71%.
Then `CCCn1c2ccccc2c2cnn(CC(=O)NCCCN3CCCCC3)c(=O)c21`, with 78%.
Regarding `CCn1c(SCCOc2ccccc2F)nc2ccccc21`, the survival is -1% (active).
Consider `COCCNC(=O)CCn1c(=O)c2cc(OC)c(OC)cc2n(CC(=O)Nc2ccccc2OC)c1=O`, for which the survival was 89%.
Then `CCC(C)NC(=O)CSc1nc(-c2ccc(F)cc2)cc(C(F)(F)F)n1` (stereo unspecified), with 81%.
With `CCCN(CCC)CCCNC(=O)c1cc2c(-c3ccc(Cl)cc3)nn(C)c2s1`, the survival was 95%.
Then `Cc1ccc2c(c1)sc1nc(=O)n(-c3cccc(Cl)c3)c(=O)n12`, with 70%; and `CCCSc1ncnc2c1c(-c1ccccc1)cn2-c1ccccc1OC`, with 1% (active).
Then `Cc1cc(OCC(=O)Nc2cc(-c3nc4ncccc4o3)ccc2C)ccc1Cl`, with 88%; and `COc1ccc(NC(=O)c2ccco2)cc1NC(=O)C(C)Oc1ccc(Cl)cc1Cl` (stereo unspecified), with 6% (active); and `Cc1ccc(O)c(NC(=O)COCc2cc(-c3ccco3)on2)c1`, with 87%.
Consider `CCOc1ccc(NC(=O)c2ccc(-c3cccc(Cl)c3C)o2)cc1`, for which the survival was 66%.
Then `Cc1ccc(C)c(N2CCN(S(=O)(=O)c3cc(-c4cc(C)no4)ccc3C)CC2)c1`, with 73%; and `CCOc1ccc(N(C)C(=O)C2CCN(S(=O)(=O)c3c(C)noc3/C=C/c3ccc(C)cc3)CC2)cc1`, with 153%; and `CCCCn1c(SCC(=O)NCc2ccc(C)cc2)nc2c(sc3ccccc32)c1=O`, with 69%.
In the case of `COc1ccc(CNS(=O)(=O)c2ccc(-c3cc(C(F)(F)F)on3)s2)cc1OC` it was 133%.
Take `O=C(CN1C(=O)C2(SCC(=O)N2c2ccc(F)c(F)c2)c2ccccc21)Nc1cccc(Cl)c1` (stereo unspecified): the survival was 68%.
Then `Cc1ccc(CNc2ncnc3c2cnn3-c2ccc(C)cc2C)cc1`, with 73%; and `COc1ccc(CNC(=O)c2ccc(-c3nc(CSc4ccccc4)c(C)o3)cc2)c(OC)c1`, with 100%; and `Cc1cccc(CNS(=O)(=O)c2ccc3[nH]c(=O)ccc3c2)c1`, with 124%.
Consider `Cc1ccc(-c2cc3c(n2-c2ccc(C)cc2)CC(C)(C)CC3=O)cc1`, for which the survival is 69%.
`O=C(CSc1n[nH]c(-c2ccccc2)n1)N1CCN(c2ccc(F)cc2)CC1`: the survival is 65%.
For the compound `O=C(Cn1c(=O)sc2ccccc21)Nc1ccc(O)cc1`, the survival was 103%.
Then `Cc1ccc(-c2cnc(NCc3ccc(C(C)C)cc3)n2C)cc1`, with -13% (active).
As to `COc1ccc(NC(=O)CS(=O)CC(=O)Nc2cc(OC)ccc2OC)cc1` (stereo unspecified), the survival is 107%.
In the case of `COc1ccccc1-c1ccnc2c(-c3ccc(Br)cc3)c(C)nn12` it was 77%; in that of `Oc1ccc(Br)cc1C1CC(c2ccccc2)=NC(c2ccco2)N1` (stereo unspecified), 1% (active).
In the case of `CC(=O)c1ccc(N2CCN(S(=O)(=O)c3ccc(-c4cc(C(F)(F)F)on4)s3)CC2)cc1` it was 72%.
`CCOC(=O)c1cccc(NC(=O)c2ccc3snnc3c2)c1`: the survival is 84%.
In the case of `CCc1ccccc1NC(=O)c1cc(S(=O)(=O)N2CCCC2)cn1C`, the survival is 84%.
Then `Cc1cccc(C)c1OCCn1c(CCNC(=O)C2CCCCC2)nc2ccccc21`, with 65%.
In the case of `COc1cccc(C(=O)Nc2cc3c(cc2C(=O)c2ccc(C)cc2)OCCO3)c1` it was 71%; in that of `COC(=O)c1ccc([C@@H]2Nc3c(cccc3C(F)(F)F)[C@@H]3C=CC[C@@H]32)cc1`, 3% (active); in that of `O=C(NCc1ccccc1Cl)C1CCCN(c2ncnc3onc(-c4ccc(F)cc4)c23)C1` (stereo unspecified), 65%.
In the case of `CCOCCn1ccc2c(OCC(=O)Nc3cccc([N+](=O)[O-])c3)cccc2c1=O` it was 128%; in that of `N#Cc1ccccc1NC(=O)C(=O)NCCc1csc2nc(-c3cccc(F)c3)nn12`, 81%; in that of `CCc1ccccc1NC(=O)Cn1nnc(C(=O)NCc2cccs2)c1N`, 96%.
Take `O=C1CC2C(=O)NCCN2C(=NC(=O)c2ccc(Cl)cc2)N1` (stereo unspecified): the survival was 100%.
In the case of `O=C(CSc1ncc(CO)n1Cc1ccccc1)Nc1ccc(C(F)(F)F)cc1` it was 120%; in that of `CCOC(=O)CC(=O)CSc1nc2ccccc2c(=O)n1CCc1ccc(S(N)(=O)=O)cc1`, 71%.
Then `c1ccc(-c2nc3cc(Cc4ccc5oc(-c6ccccn6)nc5c4)ccc3o2)nc1`, with 113%.
In the case of `Cc1cccc(NC(=O)c2sc3cccc(Cl)c3c2Cl)c1` it was 6% (active); in that of `COc1cccc(COC(=O)c2nn(-c3ccccc3)nc2N)c1`, 24%; in that of `Cc1ccc(C(=O)N2CCN(c3ccccc3)CC2)cc1NC(=O)c1nsc2ccccc12`, 73%.
As to `CC1=C(C(=O)OCc2ccc(C)cc2)C(c2ccccc2F)CC(=O)N1` (stereo unspecified), the survival was 115%.
Then `Cc1ccn2c(Nc3ccc(F)cc3)c(-c3ccccn3)nc2c1`, with 79%.
Then `COc1ccc(OCC(=O)NC2CC(=O)N(c3cccc(OC)c3)C2)cc1` (stereo unspecified), with -3% (active); and `Cc1cc2nn(-c3ccccc3)nc2cc1NC(=O)c1cccc2c(Cl)cccc12`, with 70%; and `COc1ccc(OC)c(NC(=O)c2cc3c(=O)oc4ccccc4c3s2)c1`, with 103%.
Then `CCC1CCCCN1CCCNC(=O)c1ccc2c(c1)sc1nc(-c3ccc(F)cc3)cn12` (stereo unspecified), with 6% (active); and `COc1ccc(Nc2nc(-c3ccccc3)c3cc(Br)ccc3n2)cc1`, with 37%.
With `CCOc1ccc(C(=O)N(C)CC2COc3ccccc3O2)cc1` (stereo unspecified), the survival is 98%.
Then `CCCCNC(=O)c1nn(-c2ccc(C)cc2)c(=O)n(C)c1=O`, with 68%.
In the case of `O=C(Cc1ccccc1)NC1CC(=O)N(c2ccccc2)C1` (stereo unspecified) it was 76%.
For `CCc1ccccc1N(CC)C(=O)c1c(C)oc2ncn(C)c(=O)c12`, the survival was 71%.
Then `COc1ccc(-n2ncc3c(NCCCOC(C)C)ncnc32)cc1`, with -2% (active).
In the case of `O=C(NCCc1ccc(Cl)cc1)C1CCN(c2ncnc3c2nc2n3CCCCC2)CC1` it was 80%; in that of `Cc1ccc(Cl)cc1N1CCN(C(=O)C2CCN(S(=O)(=O)c3ccc4c(c3)oc(=O)n4C)CC2)CC1`, 66%; in that of `CCCN1C(=O)c2[nH]nc(-c3ccccc3O)c2C1c1ccc(OCc2ccccc2)c(OC)c1` (stereo unspecified), 64%.
Then `Nc1cc(=O)nc(SCC(=O)Nc2ccccc2)n1CCc1ccccc1`, with 69%; and `CC1=C(c2ccc(C)cc2)S(=O)(=O)N(Cc2ccc(C(=O)Nc3ccc(F)cc3C)cc2)C1=O`, with 135%; and `CCCCN1C(=O)CN(C2CCCCCC2)C(=O)C1c1ccc(OCCC)c(OC)c1` (stereo unspecified), with 87%.
For `O=C(NCC(c1ccco1)S(=O)(=O)c1ccc(Cl)cc1)c1ccc(C(F)(F)F)cc1` (stereo unspecified), the survival is -1% (active).
Then `CCOc1ccc(NC(=O)c2ccc3nc(C(C)C)oc3c2)cc1`, with 70%; and `COc1ccc(-c2nc(C)c(CCNC(=O)c3cccs3)s2)cc1OC`, with 69%.
In the case of `COc1ccc(OC)c(NC(=O)CN2C(=O)CCc3cc(S(=O)(=O)N4CCCCC4)ccc32)c1` it was 0% (active).
Then `Cc1cc(C)cc(N2C(=O)N(Cc3cc(=O)n4ccccc4n3)c3ccccc3S2(=O)=O)c1`, with 127%; and `Cc1ccc(NC(=O)C2CCN(c3nn4cc(-c5ccc(C)cc5)nc4s3)CC2)cc1`, with 60%.
For `COc1ccc(CCNc2nc(-c3ccc(F)cc3)cc(C(F)(F)F)n2)cc1OC`, the survival is 142%.
In the case of `CC1CCN(c2nc3ccccc3nc2C(F)(F)F)CC1` it was 78%; in that of `COc1ccccc1NC(=O)c1sc2cccc(Cl)c2c1Cl`, 71%; in that of `COc1cccc(Nc2cc(-c3ccccc3)nc(C)n2)c1`, 49%.
Then `CCN(CC)S(=O)(=O)c1ccc(C(=O)N2CC(=O)Nc3ccc(F)cc3C2c2ccccc2)cc1` (stereo unspecified), with 81%; and `CCc1ccc(NC(=O)c2ccc(F)c(S(=O)(=O)N(C)C3CCCCC3)c2)cc1`, with 71%; and `CCC(C)n1c(=O)c2sccc2n2c(CCCC(=O)Nc3ccc(F)cc3)nnc12` (stereo unspecified), with 97%.
With `O=C(Cn1c(=O)nc(-c2ccccc2)c2ccccc21)NCc1ccccc1Cl`, the survival is 73%.
In the case of `CCC(C)NC(=O)c1cc2cc(S(=O)(=O)N3CCCCC3)ccc2n1C` (stereo unspecified) it was 14% (active); in that of `COc1ccc(OC)c(NC(=O)c2nc(S(=O)(=O)Cc3ccc(F)cc3)ncc2Cl)c1`, -3% (active); in that of `Cc1ccc(CN2C(=O)C(O)(c3c[nH]c4ccccc34)c3cc(Cl)ccc32)cc1` (stereo unspecified), -11% (active).
Then `COc1ccc(-c2nnn3c2nc(N2CCCC(C)C2)c2ccccc23)cc1` (stereo unspecified), with 0% (active); and `Cc1ccccc1OCCn1c(CCNC(=O)C2CCCCC2)nc2ccccc21`, with 90%; and `COc1ccccc1NC(=O)CSc1nc(-c2ccccc2F)nc2cc(=O)[nH]n12`, with 73%.
Then `COc1ccc(-c2cccc(NS(=O)(=O)c3ccc(C)s3)c2)nn1`, with 91%.
`Cc1cc(C)cc(NC(=O)c2cc(S(=O)(=O)NCCC3=CCCCC3)ccc2F)c1`: the survival was 80%.
In the case of `Cc1ccc(NC(=O)N2CCN(C(=O)c3nsc4ccccc34)CC2)cc1C` it was -6% (active); in that of `CCc1ccc(NC(=O)CN2C(=O)c3ccccc3Sc3ccc(C(=O)N4CCCC4)cc32)cc1`, 82%; in that of `Cc1ccc(-c2nc(CCNC(=O)C(=O)Nc3ccc(C)cc3C)cs2)cc1`, 53%.
As for `Cc1ccc(S(=O)(=O)NCCc2nnc3ccc(SCC(=O)Nc4c(C)cc(C)cc4C)nn23)cc1`, the survival was 86%.
Then `Cc1cccc(N2CCN(C(=O)c3cc(S(=O)(=O)N4CCC(C)CC4)cn3C)CC2)c1C`, with 49%.
